Key:
Assay in all cases: log2 ratio of Biotin-Ahx-Ub-VS probe labelling (fragment/DMSO); higher = less target engagement (more negative = stronger competition), active = hit call of the paper (q ≤ 0.05, log2 ratio ≤ -1)
Details in all cases: compound concentration: 200 uM; treatment time: 3 h
[1] = biological target: T1, OTUD6B (UniProt Q8N6M0)
T1 sequence (whole entry): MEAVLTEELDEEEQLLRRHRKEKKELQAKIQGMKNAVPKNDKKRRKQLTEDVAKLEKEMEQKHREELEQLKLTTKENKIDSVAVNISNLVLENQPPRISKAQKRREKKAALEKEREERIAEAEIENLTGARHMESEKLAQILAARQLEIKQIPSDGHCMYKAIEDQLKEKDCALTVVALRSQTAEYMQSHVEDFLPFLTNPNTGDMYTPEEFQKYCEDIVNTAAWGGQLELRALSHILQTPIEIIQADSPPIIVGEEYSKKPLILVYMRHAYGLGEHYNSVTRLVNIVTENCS
Summary of the method: (§1)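 Fragment (200 µM) or vehicle was incubated for 3 h with triplicate HEK293T lysate samples of 495 µg, which were then treated with Biotin-Ahx-Ub-VS at 0.5 µM final for 1 h. Labelled DUBs were enriched on NeutrAvidin, digested with LysC and trypsin, and analysed by diaPASEF LC-MS/MS. Values are average log2 fragment/vehicle ratios from an unpaired t-test on global-median-normalised Spectronaut label-free quantities, using proteins with ≥2 unique peptides.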

[2] = biological target: T2, OTUD7B (UniProt Q6GQQ9)
T2 sequence (whole entry): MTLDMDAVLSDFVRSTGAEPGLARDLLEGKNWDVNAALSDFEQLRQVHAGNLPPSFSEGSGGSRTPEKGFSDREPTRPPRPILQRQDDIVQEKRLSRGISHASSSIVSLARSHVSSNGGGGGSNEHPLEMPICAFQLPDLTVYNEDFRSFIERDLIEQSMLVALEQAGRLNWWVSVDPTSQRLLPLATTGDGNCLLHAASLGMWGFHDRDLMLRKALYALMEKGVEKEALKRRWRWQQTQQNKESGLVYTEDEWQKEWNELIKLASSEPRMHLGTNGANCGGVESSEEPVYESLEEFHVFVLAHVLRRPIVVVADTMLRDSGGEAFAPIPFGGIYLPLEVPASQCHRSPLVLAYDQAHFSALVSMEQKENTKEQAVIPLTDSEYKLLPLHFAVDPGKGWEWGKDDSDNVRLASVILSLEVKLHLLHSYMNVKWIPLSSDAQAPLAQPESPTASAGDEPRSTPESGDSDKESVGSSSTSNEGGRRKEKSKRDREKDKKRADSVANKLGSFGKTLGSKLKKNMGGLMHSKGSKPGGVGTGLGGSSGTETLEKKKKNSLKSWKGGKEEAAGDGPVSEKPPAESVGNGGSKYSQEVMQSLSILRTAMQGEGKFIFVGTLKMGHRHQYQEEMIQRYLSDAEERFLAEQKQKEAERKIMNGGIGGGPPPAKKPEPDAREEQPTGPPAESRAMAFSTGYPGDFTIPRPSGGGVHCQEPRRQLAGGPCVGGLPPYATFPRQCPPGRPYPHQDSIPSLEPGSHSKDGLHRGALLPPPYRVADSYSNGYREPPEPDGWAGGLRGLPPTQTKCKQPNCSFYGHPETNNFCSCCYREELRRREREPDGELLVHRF
Summary of the method: as §1

[3] = biological target: PRPF8 (UniProt Q6P2Q9)
Summary of the method: as §1

[4] = biological target: T3, PSMD7 (UniProt P51665)
T3 sequence (whole entry): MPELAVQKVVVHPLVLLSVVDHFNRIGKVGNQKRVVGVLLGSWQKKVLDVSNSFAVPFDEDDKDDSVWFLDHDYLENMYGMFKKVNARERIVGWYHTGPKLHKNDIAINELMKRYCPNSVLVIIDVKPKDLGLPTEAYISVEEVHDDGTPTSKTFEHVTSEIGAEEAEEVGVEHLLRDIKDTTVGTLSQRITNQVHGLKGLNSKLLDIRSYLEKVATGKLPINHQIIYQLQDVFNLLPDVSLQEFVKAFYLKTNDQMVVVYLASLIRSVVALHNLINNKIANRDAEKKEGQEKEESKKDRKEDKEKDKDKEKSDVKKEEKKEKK
Summary of the method: as §1

[5] = biological target: UCHL1 (UniProt P09936)
Summary of the method: as §1

[6] = biological target: T4, UCHL3 (UniProt P15374)
T4 sequence (whole entry): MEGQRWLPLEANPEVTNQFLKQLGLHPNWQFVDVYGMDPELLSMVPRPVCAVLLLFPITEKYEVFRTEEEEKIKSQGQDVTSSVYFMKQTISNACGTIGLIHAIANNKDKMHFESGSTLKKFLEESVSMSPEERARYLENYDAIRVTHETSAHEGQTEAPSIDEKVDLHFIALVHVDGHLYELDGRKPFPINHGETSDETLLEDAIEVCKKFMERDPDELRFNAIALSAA
Summary of the method: as §1

[7] = biological target: T5, UCHL5 (UniProt Q9Y5K5)
T5 sequence (whole entry): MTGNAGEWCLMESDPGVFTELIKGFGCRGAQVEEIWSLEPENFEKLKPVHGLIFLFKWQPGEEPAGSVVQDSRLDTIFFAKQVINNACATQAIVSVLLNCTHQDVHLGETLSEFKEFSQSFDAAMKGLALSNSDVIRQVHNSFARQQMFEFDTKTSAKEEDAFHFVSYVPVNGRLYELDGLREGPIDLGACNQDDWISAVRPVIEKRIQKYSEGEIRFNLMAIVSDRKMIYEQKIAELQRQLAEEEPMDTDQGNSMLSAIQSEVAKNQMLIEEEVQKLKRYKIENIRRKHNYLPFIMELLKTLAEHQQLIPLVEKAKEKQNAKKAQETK
Summary of the method: as §1

[8] = biological target: USP10 (UniProt Q14694)
Summary of the method: as §1

[9] = biological target: T6, USP15 (UniProt Q9Y4E8)
T6 sequence (whole entry): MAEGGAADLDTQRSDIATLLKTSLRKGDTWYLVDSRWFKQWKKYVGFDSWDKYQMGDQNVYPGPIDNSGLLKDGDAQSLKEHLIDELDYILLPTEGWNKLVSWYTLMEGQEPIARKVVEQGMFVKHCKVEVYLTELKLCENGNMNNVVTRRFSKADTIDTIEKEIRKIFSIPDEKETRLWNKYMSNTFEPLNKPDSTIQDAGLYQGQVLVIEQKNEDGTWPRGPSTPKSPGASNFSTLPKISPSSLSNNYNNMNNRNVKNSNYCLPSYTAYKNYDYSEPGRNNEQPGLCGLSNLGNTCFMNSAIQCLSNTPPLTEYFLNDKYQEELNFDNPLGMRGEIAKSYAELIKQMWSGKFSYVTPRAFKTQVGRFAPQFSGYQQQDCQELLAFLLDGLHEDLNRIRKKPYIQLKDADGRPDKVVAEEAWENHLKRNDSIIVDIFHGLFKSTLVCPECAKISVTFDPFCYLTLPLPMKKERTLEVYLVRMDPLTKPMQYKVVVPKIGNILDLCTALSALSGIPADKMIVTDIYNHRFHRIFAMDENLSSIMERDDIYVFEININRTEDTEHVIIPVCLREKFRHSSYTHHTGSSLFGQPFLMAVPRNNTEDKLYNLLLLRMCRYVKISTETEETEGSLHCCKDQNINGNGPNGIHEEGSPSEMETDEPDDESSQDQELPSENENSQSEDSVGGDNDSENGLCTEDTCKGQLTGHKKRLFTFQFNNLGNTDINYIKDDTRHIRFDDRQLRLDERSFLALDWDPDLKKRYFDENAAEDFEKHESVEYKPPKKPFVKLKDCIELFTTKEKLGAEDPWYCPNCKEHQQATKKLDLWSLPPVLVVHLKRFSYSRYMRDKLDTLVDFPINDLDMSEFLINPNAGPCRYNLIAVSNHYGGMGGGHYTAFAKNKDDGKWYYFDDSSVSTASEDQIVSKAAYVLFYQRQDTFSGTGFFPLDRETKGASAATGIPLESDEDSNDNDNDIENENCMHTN
Summary of the method: as §1

[10] = biological target: USP16 (UniProt Q9Y5T5)
Summary of the method: as §1

Measured: log2 ratio of Biotin-Ahx-Ub-VS probe labelling

Chain of USP10 (Q14694 whole entry): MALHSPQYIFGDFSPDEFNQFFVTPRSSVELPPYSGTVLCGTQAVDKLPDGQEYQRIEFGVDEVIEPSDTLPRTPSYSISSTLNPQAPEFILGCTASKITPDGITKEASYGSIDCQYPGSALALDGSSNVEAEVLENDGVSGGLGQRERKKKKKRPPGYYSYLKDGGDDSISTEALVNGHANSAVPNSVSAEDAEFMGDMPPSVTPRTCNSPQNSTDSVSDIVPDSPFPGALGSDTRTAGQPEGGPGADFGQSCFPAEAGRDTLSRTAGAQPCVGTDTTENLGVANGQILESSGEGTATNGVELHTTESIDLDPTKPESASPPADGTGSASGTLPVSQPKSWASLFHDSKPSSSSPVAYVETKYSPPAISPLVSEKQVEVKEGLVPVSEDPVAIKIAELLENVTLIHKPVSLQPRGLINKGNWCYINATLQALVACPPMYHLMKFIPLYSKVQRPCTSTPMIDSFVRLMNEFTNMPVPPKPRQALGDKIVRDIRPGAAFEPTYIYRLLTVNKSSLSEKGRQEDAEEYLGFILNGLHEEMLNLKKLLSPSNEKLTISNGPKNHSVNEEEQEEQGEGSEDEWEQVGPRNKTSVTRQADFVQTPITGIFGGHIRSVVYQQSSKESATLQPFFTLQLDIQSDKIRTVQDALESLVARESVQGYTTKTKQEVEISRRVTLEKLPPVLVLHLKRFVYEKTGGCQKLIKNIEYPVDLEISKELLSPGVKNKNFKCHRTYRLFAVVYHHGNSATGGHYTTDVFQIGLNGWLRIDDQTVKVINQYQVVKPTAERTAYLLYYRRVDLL
Chain of USP16 (Q9Y5T5 whole entry, looked up): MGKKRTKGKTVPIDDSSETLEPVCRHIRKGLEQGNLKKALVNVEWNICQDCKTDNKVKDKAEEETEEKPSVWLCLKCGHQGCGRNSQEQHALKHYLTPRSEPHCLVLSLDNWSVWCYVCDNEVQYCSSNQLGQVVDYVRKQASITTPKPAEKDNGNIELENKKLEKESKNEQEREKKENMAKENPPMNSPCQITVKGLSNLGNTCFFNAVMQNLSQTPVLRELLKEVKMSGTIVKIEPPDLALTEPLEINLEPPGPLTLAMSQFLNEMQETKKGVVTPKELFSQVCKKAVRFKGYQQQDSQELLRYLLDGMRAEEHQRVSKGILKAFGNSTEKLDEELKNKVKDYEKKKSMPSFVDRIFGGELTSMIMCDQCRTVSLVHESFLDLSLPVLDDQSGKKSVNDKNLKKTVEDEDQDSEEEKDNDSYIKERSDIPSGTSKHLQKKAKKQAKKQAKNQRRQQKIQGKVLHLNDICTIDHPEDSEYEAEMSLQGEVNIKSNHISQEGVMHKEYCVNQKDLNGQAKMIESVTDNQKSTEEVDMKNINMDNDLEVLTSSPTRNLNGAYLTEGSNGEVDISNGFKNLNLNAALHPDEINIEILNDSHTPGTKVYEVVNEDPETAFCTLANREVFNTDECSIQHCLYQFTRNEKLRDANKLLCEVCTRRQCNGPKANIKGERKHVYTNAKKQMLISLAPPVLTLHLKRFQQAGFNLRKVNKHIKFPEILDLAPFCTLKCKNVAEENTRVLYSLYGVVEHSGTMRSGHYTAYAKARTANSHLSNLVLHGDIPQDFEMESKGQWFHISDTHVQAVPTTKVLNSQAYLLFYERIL
Chain of UCHL1 (P09936 whole entry, looked up): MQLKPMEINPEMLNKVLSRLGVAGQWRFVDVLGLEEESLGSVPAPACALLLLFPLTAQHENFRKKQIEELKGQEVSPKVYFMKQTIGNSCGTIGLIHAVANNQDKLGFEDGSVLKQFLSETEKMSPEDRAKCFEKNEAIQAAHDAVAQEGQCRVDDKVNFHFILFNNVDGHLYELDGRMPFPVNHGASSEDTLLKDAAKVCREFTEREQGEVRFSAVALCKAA

C[C@H]1CN(C(=O)CCl)CCN1C(=O)c1cnn(C)c1.Cl
inactive: [1] -0.288 | [2] -0.168 | [3] 0.144 | [4] -0.0809 | [6] 0.376 | [7] -0.259 | [8] 0.0256 | [9] -0.149 | [10] -0.146
active: [5] -2.38

Reference: the supplement of paper PMC11732987, “Enantioselective OTUD7B fragment discovery through chemoproteomics screening and high-throughput optimisation” (Communications Chemistry, 2025)
